A selection: hits, their analogues and other compounds. The true share with any hit is near 10%.
3T3 cytotox: NIH 3T3 cell cytotoxicity | NIH 3T3 viability, CellTiter-Glo ATP luminescence, 48-72 h | Potency, µM (highest dose often 96.7 µM), for the others: at the top dose activity change, negative = cytotoxicity, usual class: inhibitors | 4.3% of 94,000 active | AID 1345082; also: nearly all actives have a fitted effect of over 55% in size
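Cytotoxicity was measured by CellTiter-Glo ATP luminescence after 48 or 72 h compound exposure at 37 °C. Mouse NIH 3T3 fibroblasts were seeded at 400 cells/well and dosed by 23 nL pin transfer.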
GPT2 inh: GPT2 alanine aminotransferase inhibition; Potency, µM (highest dose often 57.7 µM), for inactives: top-dose activity change, negative = inhibition, hits mostly inhibitors; Q8TD30; Recombinant GPT2, coupled pyruvate oxidase/HRP Amplex Red fluorescence; 0.25% of 100,000 active; also: nearly all actives have a fitted effect of over 60% in size
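Inhibition is scored from Amplex Red fluorescence generated when pyruvate oxidase and HRP act on pyruvate released by GPT2. Reactions contain 10ng/uL enzyme, 250uM a-KG and 2mM L-alanine and run 30 min at room temperature.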
NPR1 antag: antagonists of human natriuretic peptide receptor Npr1. HEK293 hNpr1 GloSensor cGMP, ANP-stimulated luminescence. Potency, µM (highest dose often 46.3 µM), for the others: at the top dose activity change, negative = inhibition, hits mostly inhibitors. 1.6% of 76,000 active. AID 1347048; calls by dose curve; also: nearly all actives have a fitted effect of over 60% in size
Target sequence (P16066 whole entry, looked up): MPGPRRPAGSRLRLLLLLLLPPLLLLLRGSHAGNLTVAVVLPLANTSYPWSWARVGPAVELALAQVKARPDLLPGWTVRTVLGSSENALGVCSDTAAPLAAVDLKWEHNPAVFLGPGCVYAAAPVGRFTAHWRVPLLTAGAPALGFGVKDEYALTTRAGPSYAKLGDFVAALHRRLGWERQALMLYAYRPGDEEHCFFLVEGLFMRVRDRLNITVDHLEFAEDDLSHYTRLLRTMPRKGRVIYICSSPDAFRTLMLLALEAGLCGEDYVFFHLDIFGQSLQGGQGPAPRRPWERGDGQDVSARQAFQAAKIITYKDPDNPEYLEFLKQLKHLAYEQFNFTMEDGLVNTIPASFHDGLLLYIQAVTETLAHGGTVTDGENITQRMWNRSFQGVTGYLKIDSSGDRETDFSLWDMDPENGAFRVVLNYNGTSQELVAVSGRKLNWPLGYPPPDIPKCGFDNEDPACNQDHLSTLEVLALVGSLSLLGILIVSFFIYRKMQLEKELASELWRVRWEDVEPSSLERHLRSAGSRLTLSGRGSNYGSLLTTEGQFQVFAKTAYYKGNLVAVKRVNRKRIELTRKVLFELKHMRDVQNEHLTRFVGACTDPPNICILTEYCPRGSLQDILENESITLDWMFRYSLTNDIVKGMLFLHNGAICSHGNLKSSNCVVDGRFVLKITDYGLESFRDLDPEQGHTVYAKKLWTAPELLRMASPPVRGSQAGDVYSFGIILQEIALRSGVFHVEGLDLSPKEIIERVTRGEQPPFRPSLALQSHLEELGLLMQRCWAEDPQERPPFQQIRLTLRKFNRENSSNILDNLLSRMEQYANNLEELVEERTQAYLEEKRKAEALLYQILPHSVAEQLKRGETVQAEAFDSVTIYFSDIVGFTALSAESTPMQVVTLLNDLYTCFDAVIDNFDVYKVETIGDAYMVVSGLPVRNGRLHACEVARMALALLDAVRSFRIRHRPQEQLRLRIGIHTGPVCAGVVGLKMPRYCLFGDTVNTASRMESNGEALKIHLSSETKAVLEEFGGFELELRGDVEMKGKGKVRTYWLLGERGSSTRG
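HEK293 cells stably expressing human Npr1 and cGMP GloSensor pGS-40F, loaded 2 h with 2% GloSensor reagent, given compound 30 min at room temperature. Luminescence read before and 20 min after 0.1 nM hNppA.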
HEK cytotox: cytotoxic compounds in HEK 293 cells; HEK 293 viability, ATP luminescence (CellTiter-Glo), 48-72 h; Potency, µM (doses to about 115 µM), for inactives: at the top dose activity change, negative = cytotoxicity, actives largely listed as inhibitors; 6.6% of 94,000 active; AID 1345083; also: nearly all actives have a fitted effect of over 60% in size
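Luminescence from cellular ATP, measured with CellTiter-Glo, indicates HEK 293 viability. Cells plated at 250 cells/well are treated with compound for 48 or 72 hr at 37 degree Celsius before reagent addition.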
Luciferase inh: blocks purified firefly luciferase enzyme activity; P08659; purified P. pyralis luciferase, luminescence, biochemical; Potency, µM (titrated, usually from 115 µM), usual class: inhibitors; 2.5% of 76,000 active; AID 1347043; also: nearly all actives have a fitted effect of over 65% in size
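Biochemical qHTS: compound (6-point titration) added to 10uM D-luciferin plus 10uM ATP in Tris acetate pH 7.5 buffer with Mg, Tween-20 and BSA, then purified enzyme at 10nM; light output imaged.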
* hit, by the source's call; i = inactive; u = inconclusive; x = no result shown; [ ] = another dose, or the depositor's remark. Unless noted, calls follow the shape of the dose curve; as a rule, active = well fitted curve in the direction sought with a large enough effect; inconclusive = small, poorly fitted or top-dose-only effect, or another doubt; inactive = no such curve, though single readings can be large; an effect the other way counts as inactive or inconclusive. % is scaled to controls: 0 for no effect and ±100 for the full control effect; potency is read from the fitted curve at half-maximal effect.

SMILES	3T3 cytotox	GPT2 inh	NPR1 antag	HEK cytotox	Luciferase inh
O=[S+]1([O-])NCC2(CCCN(Cc3ccc(C(F)(F)F)cc3)C2)Nc2ccccc21 (centres undefined)	u	u	-17%	32µM*	i
CC(=O)N1CCCn2nc(C)c(-c3ccccc3OCc3ccccc3)c21	u	-4%[88.5 µM]	-1%[70.6 µM]	u	i
O=C(CCC1CCN(C(=O)c2ccccc2F)CC1)NCc1ccco1	-9%	-16%	-7%	-23%	u
COc1ccc(NC(=O)[C@@H]2C[C@@H](c3ccc(F)cc3)N(Cc3ccccc3)C2)cc1	-16%[138 µM]	-14%[88.5 µM]	-19%[70.6 µM]	u	i
COc1ccccc1-c1cccc(CN2CCCC(C(=O)N3CCC(c4ccccc4)CC3)C2)c1 (centres undefined)	u	-9%	x	40µM*	x
O=C(NCCc1ccc(Cl)cc1)c1nc2sccn2c1-c1ccc(C(F)(F)F)cc1	20µM*	-15%	x	40µM*	x
CCNC(=O)c1ccc2c(c1)OCCN(c1cccc(OC(F)(F)F)c1)C2	u	u	-29%[70.6 µM]	u	i
COc1ccccc1CN1CCNc2cc(-c3ccnc(C)c3)ncc2C1	u	-5%[88.5 µM]	-4%[70.6 µM]	89µM*	71µM*
COc1cccc(-c2ccc(NC(=O)C3CCCN(C(=O)CC(F)(F)F)C3)cc2)c1 (centres undefined)	u	-1%	16µM*	u	u
Cc1cc(=O)n(CC(=O)Nc2ccc(C)c(C)c2)c(N(C)Cc2ccccc2)n1	u	0%	u	u	i
O=C(NCC1CCCCC1)c1cc(-c2ccc(F)cc2)c2nncn2n1	6.3µM*	i	x	u	x
O=C(NC1CCCN(c2cc(-c3ccc(F)cc3)[nH]n2)C1)c1cccnc1 (centres undefined)	-18%	u	-6%	u	u
CC(=O)N1CCC2(CC1)CC(c1cccc(C(F)(F)F)c1)=NO2	-10%[138 µM]	x	x	-6%[172 µM]	x
CC1Oc2ccc(NC(=O)c3ccc4c(c3)OCO4)cc2CN(Cc2ccccc2)C1=O (centres undefined)	u	i	u	20µM*	i
Cn1ccc(C(=O)N2CC(CNc3ccccc3)C3(C2)CN(c2ccccc2)C3)n1 (centres undefined)	u	u	u	63µM*	i
COc1ccc(-c2noc([C@@H]3CCCN3C(=O)C3CCN(C(=O)c4ccccc4)CC3)n2)cc1	-14%	1%	-9%	u	i
COc1ccc(-c2cc(C(=O)Nc3cccc(C(F)(F)F)c3)c3cnn(C)c3n2)cc1	u	x	x	35µM*	x
Cn1ccc(NC(=O)c2ccc3c(c2)C2(CCN(CC4CC4)C2)CN3Cc2ccccc2)n1 (centres undefined)	u	5%	-9%	32µM*	i
Cc1occc1C(=O)N1CCc2n[nH]c(=O)n2CC1	0%	i	1%	-2%	i
COc1ccccc1Nc1ccnc(N2CCCC(C(=O)N3CCC(C#N)CC3)C2)n1 (centres undefined)	u	i	x	u	x
COc1ccc(NC(=O)Cn2c(-c3ccc(Cl)cc3)nc(C)c(CCO)c2=O)cc1	-17%	-4%	-1%	u	i
COc1ccc(NC(=O)N[C@H]2C[C@@H](c3nc(-c4ccc(F)cc4)no3)N(C)C2)cc1	u	u	0%[70.6 µM]	-38%[172 µM]	i
COc1ccc(CNC(=O)c2cc3n(n2)CC(c2ccc(Cl)cc2)OC3)c(OC)c1 (centres undefined)	u	0%	-15%	u	i
N#Cc1ccc(CNC2(Cc3cc(COc4ccccc4)on3)COC2)cc1	-24%[138 µM]	i	-15%[70.6 µM]	-25%[172 µM]	i
COc1cccc(-c2ncc3c(n2)OCCN(Cc2ccc(F)cc2F)C3=O)c1F	-17%[138 µM]	-11%[88.5 µM]	-10%[70.6 µM]	u	16µM*
SMILES	3T3 cytotox	GPT2 inh	NPR1 antag	HEK cytotox	Luciferase inh
CNC(=O)c1cc(-c2cccc(NC(C)=O)c2)cc2c1OCCN2Cc1cccnc1	45µM*	-3%[88.5 µM]	-3%[70.6 µM]	-10%[172 µM]	i
COc1ccccc1-c1[nH]nc2ncc(C(=O)NCC3CCOCC3)nc12	40µM*	-6%[88.5 µM]	1%[70.6 µM]	-29%[172 µM]	i
CC(=O)Nc1cccc(-c2cc3c(ccn3C)c(C(=O)NCc3c(C)cc(C)[nH]c3=O)n2)c1	-25%	2%	4%	u	i
COC[C@@H]1CCCN1Cc1cn(Cc2ccccc2)nc1-c1cc2ccccc2o1	u	0%	-10%	u	28µM*
CC(=O)c1ccc(NC(=O)Cn2c(-c3ccc(Cl)cc3)nc(C)cc2=O)cc1	u	i	-17%	45µM*	i
Cc1cccc(-c2nc3cc4c(cc3cc2CN2CCC[C@H]2C(N)=O)OCO4)c1	u	3%	4%	u	i
O=C(O)Cc1cccc(OCCCN(Cc2cccc(C(F)(F)F)c2Cl)CC(c2ccccc2)c2ccccc2)c1	x	24µM*	x	x	x
Cc1nc(CNC(=O)c2cc(S(N)(=O)=O)ccc2F)cc(=O)[nH]1	-3%	i	5%	-21%	i
O=C(C1CCC1)N1CCC(Oc2cccc(F)c2)C1 (centres undefined)	-1%	-11%	3%	-3%	i
COc1ccc(C(=O)NC2CCN(c3cc(-c4ccc(OC)cc4)[nH]n3)C2)cc1 (centres undefined)	-25%	-24%	-12%	-30%	i
O=C(O)[C@@H]1CN(Cc2ccccc2)C[C@@H]1C(=O)N1CCOCC1	-17%	i	-11%	-16%	i
CC(Cc1ccncc1)Nc1nccc(-c2cnn(-c3ccccc3)c2)n1 (centres undefined)	u	i	-24%	40µM*	u
CN(C(=O)c1ccc(F)cc1)C1CCCc2ccccc21 (centres undefined)	u	i	-1%[70.6 µM]	100µM*	u
O=C(c1cnn2ccccc12)N1CCC(Cc2cccc(CO)c2)C1 (centres undefined)	u	0%	7.1µM*	u	u
COCCC(=O)N1CCCN(S(C)(=O)=O)c2ccccc21	3%	-10%	-4%	i	i
O=C(O)CC1CCCN(c2cn[nH]c(=O)c2)C1 (centres undefined)	i	i	-1%	17%	i
O=C(COc1ccc(F)cc1)N1CCOc2ccc(CN3CCc4ccccc4C3)cc2C1	u	i	u	u	i
O=C(NCC(F)(F)F)c1cn2cc(-c3ccccc3)sc2n1	89µM*	i	x	u	x
